ChEMBL document CHEMBL4296182, “CO-ADD screening of NIH NCI Diversity Set V”
For part of these data: Measured potencies and affinities stand elsewhere.

Experiments:
[1] = system: Staphylococcus aureus; experiment: Antibacterial activity against Staphylococcus aureus MRSA ATCC 43300 (CO-ADD:GP_020); MIC in CAMBH media using NBS plates, by Resazurin F(560/590); type: functional; conditions: Concentration 20 uM, ASSAY_TEST Inhibition of Bacterial Growth, detection method Resazurin, Fluorescence (ex560/em590), MEDIA CAMHB, plate type 384well, CORNING #3640, time 18 hr
[2] = system: Acinetobacter baumannii; experiment: Antibacterial activity against Acinetobacter baumannii ATCC 19606 (CO-ADD:GN_034); MIC in CAMBH media using NBS plates, by Resazurin F(560/590); type: functional; conditions: Concentration 20 uM, ASSAY_TEST Inhibition of Bacterial Growth, detection method Resazurin, Fluorescence (ex560/em590), MEDIA CAMHB, plate type 384well, CORNING #3640, time 18 hr
[3] = system: Escherichia coli; experiment: Antibacterial activity against Escherichia coli ATCC 25922 (CO-ADD:GN_001); MIC in CAMBH media using NBS plates, by Resazurin F(560/590); type: functional; conditions: Concentration 20 uM, ASSAY_TEST Inhibition of Bacterial Growth, detection method Resazurin, Fluorescence (ex560/em590), MEDIA CAMHB, plate type 384well, CORNING #3640, time 18 hr
[4] = system: Klebsiella pneumoniae; conditions: Concentration 20 uM; ASSAY_TEST Inhibition of Bacterial Growth; detection method Absorption (OD600); MEDIA CAMHB; plate type 384well; NBS; CORNING #3640; time 18 hr
[5] = system: Candida albicans; conditions: 20 µM
[6] = system: Cryptococcus neoformans; conditions: Concentration 20 uM; ASSAY_TEST Inhibition of Fungal Growth; detection method Resazurin; Absorption (OD600-OD570); plate type 384well; NBS; CORNING #3640

SMILES	Inhibition [1] [%]	Inhibition [2] [%]	Inhibition [3] [%]	Inhibition [4] [%]	Inhibition [5] [%]	Inhibition [6] [%]
c1cncc(C2Nc3cccc4cccc(c34)N2)c1	-23.65	-11.45	-11.57	4.78	10.3	30.98
CN1CCC2(O)OCCCC2C1 (stereo not drawn)	3.54	-13.99	3.03	26.78	1.09	3.57
COc1ccc2c(c1)C13CCN(C)C(C2)C1CCC1(C3)OCCO1 (stereo not drawn)	-3.64	10.92	9.14	10.59	2.14	-7.98
CC(=O)Nc1cc([As](=O)(O)O)ccc1O [ACETARSONE]	12.71	13.01	0.28	16.86	1.06	-8.45
Cc1c(CCN)ccc2c1[nH]c1ccccc12	5.19	-3.14	0.87	4.23	0.65	-5.14
c1ccc2c(c1)Sc1ccccc1N2CC1CN2CCC1CC2 (stereo not drawn) [MEQUITAZINE]	31.62	2.18	10.66	26.05	3.26	-3.37
CC(=O)O.CCC(N)Cc1c[nH]c2ccccc12 (stereo not drawn) [ETRYPTAMINE ACETATE]	10.71	-7.1	6.98	14.32	2.48	-7.72
O=C1CN=C(c2ccc[nH]2)c2cc(Cl)ccc2N1	5.67	14.08	-2.95	17.48	0.21	-5.64
SC1=NC2(CCCCC2)NC12CCCCC2	8.84	6.83	-0.29	17.38	4.26	-3.97
CN1C(=O)NC(=O)C(/N=N/c2ccc(Cl)cc2)C1=O (stereo not drawn)	11.94	12.18	3.45	13.9	1.14	-3.1
COc1cc2c(cc1O)CC1c3c(cc(O)c(OC)c3-2)CCN1C (stereo not drawn)	8.78	-19.02	10.6	7.6	-2.23	-8.59
Cc1ccc2c(c1)Oc1ccccc1N=C2	14.17	5.41	-0.47	8.46	8.51	-3.65
CC(=O)Nc1cccc([As](=O)(c2cccc(NC(C)=O)c2)c2cccc(NC(C)=O)c2)c1	0.93	1.38	-5.49	9.67	0.37	-8.79
CCN1CC2C3CCC(C)(O3)C2C1 (stereo not drawn)	2.81	-6.99	12.74	12.11	0.39	-3.82
CC(C)(C)n1cc(C(=O)c2ccccc2)cc1-c1ccccc1	20.55	13.8	7.58	11.31	3.13	-8.32
CN1CCN(c2nc(N)cc(O)n2)CC1	-8.8	13.73	3.5	7.87	7.43	-4.09
CC(=O)Nc1ccc([As](=O)(O)c2ccc([N+](=O)[O-])cc2)cc1	12.11	8.34	-3.43	10.87	-1.88	0.38
C[C@]12CC[C@@H]3c4ccc(OC(=O)N(CCCl)CCCl)cc4CC[C@H]3[C@@H]1CC[C@@H]2O [ESTRAMUSTINE]	12.2	-4.55	-3.6	12.05	11	-2.85
CCOP(=O)(OCC)/C(C#N)=C/c1ccc(-c2ccc(F)cc2F)o1	7.13	-5.44	9.56	5.2	10.3	-6.44
C[C@H]1CC[C@@]2(C)[C@@H](CC[C@@H]3[C@@H]2CC[C@]2(C)[C@@H](O)CC[C@@H]32)C1	19.61	5.34	2.81	23.84	9.51	-1.26
O=S(=O)(F)c1ccc2nc(-c3cccc(Sc4ccccc4)c3)cc(Cl)c2c1	0.33	-14.47	10.15	9.08	7.93	-2.04
O=[N+]([O-])c1cc(-c2ccc([As](=O)(O)O)cc2)ccc1[As](=O)(O)O	16.49	-5.02	9.73	17.36	0.95	-9.04
O=[N+]([O-])c1cc([As](=O)(O)c2ccc(O)c([N+](=O)[O-])c2)ccc1O	9.78	5.09	4.17	5.87	-1.08	-7.3
